# Assay results taken from PubChem BioAssay (Tox21).
# A number with no mark means an inactive call. The source made the active and inactive calls. Calls follow the shape of the full dose curve.
# Biological target: Gonadotropin-releasing hormone receptor (Homo sapiens) (UniProt P30968)
# Experiment: Human gonadotropin-releasing hormone receptor (GnRHR) small molecule agonists, calcium flux assay in GnRHR-HEK293 cells (AID 1920063); also: nearly all actives have a fitted effect of over 35% in size
# Conditions: calcium flux fluorescence, agonist mode; series mostly up to 57.6 µM; activity change: at the top concentration
# Excerpt: National Center for Advancing Translational Sciences [NCATS]
# Division of Preclinical Innovation [DPI]
# U.S. Environmental Protection Agency [EPA]
# National Institutes of Environmental Health Sciences [NIEHS]
# National Toxicology Program [NTP]
# U.S. Food and Drug Administration [FDA]
# Gonadotropin-releasing hormone receptor (GnRHR) is a G-protein-coupled receptor (GPCR) and acts (through phospholipase C) to increase intracellular inositol trisphosphate and then release intracellular calcium stores. Cell-based GnRHR-Hek293 calcium influx assay is using HEK293 cells that have been genetically engineered to express the human GnRHR, which activity can be measured by calcium signaling. A compound/drug can activate (agonist) GnRHR that can be monitored by levels of intracellular calcium.
# GnRHR-HEK293 cells developed by Codex Corp contain human GnRHR reporter gene, which was stably integrated into HEK 293 cells. The compound activation can be detected by fluorescence intensity via calcium flux assay. This cell line has been used to screen the Tox21 10K compound library to identify GnRHR agonists.
# GnRHR-Hek293 cells were dispensed at 1500cells/4uL/well in 1536-well black wall/clear bottom plates using a multidrop dispenser. After the assay plates were incubated at a 37 C/5% CO2 incubator for 18 hours, 4 uL of Calcium Dye Solution was added to each well. The plates were incubated at 37 C for 1 hour. For agonist mode, 23 nL of compounds dissolved in DMSO, positive controls or DMSO only was transferred to the assay plate by a pin tool station. The fluorescence intensity in the plates was measured using FDSS 7000EX kinetic plate reader with a filter set of Ex/Em=480/540 for 3 min at 1 sec intervals. Each test compound was measured at 15 concentrations and in triplicates.
# % is scaled to controls: 0 for no effect and ±100 for the full control effect.
# Gonadotropin-releasing hormone receptor (Homo sapiens), sequence (P30968 whole entry, looked up): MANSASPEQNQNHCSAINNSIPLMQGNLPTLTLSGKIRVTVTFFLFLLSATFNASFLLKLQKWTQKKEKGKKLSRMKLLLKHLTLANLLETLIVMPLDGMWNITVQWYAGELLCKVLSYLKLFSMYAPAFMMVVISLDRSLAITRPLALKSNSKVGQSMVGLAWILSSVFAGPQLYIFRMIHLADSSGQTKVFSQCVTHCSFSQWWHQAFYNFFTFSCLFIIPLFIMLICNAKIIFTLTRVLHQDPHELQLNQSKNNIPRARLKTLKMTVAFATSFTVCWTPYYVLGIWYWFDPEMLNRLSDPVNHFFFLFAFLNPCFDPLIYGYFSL
Compound,activity change,Potency
COc1ccc(NC(C)=O)cc1,-1.39%,
CC(=O)N(CC(O)CO)c1c(I)c(C(=O)NCC(O)CO)c(I)c(C(=O)NCC(O)CO)c1I (stereo not given),"2.87% [at 26.4 µM, stronger effect = higher value]",
CCCCCCN,1.73%,
CCCCCCCCSCC,0.0174%,
Cc1ccc(N(C)C)cc1,,inactive
CCCCSCCCC,1.05%,
CN/C(=C\[N+](=O)[O-])NCCSCc1ccc(CN(C)C)o1,,inactive
CC(C)(C)OCC1CO1 (stereo not given),-0.477%,
CC(C)(C)C(=O)OCOP(=O)(COCCn1cnc2c(N)ncnc21)OCOC(=O)C(C)(C)C,"0.286% [at 26.4 µM, stronger effect = higher value]",
Cc1cccc(Nc2ccccc2C(=O)O)c1C,,inactive
C=C1[C@H]2CC[C@@H]3[C@H]2C(C)(C)CCC[C@]13C,0.283%,
COc1cc(C(=O)N2CCCCCCC2)cc(OC)c1OC,"1.49% [at 26.4 µM, stronger effect = higher value]",
CSc1cnccn1,0.676%,
CC(C)NCC(O)COc1cccc2ccccc12 (stereo not given),4.72%,
Cc1ccccc1S(=O)(=O)O,0.416%,
C[C@@H]1CCN(C(=O)[C@H](CCCN=C(N)N)NS(=O)(=O)c2cccc3c2NC[C@H](C)C3)[C@@H](C(=O)O)C1,"-1.02% [at 26.4 µM, stronger effect = higher value]",
CCCCCCCCCCCC(=O)N(C)CC(=O)O,,inactive
CCC(C)(Oc1ccc(C2(c3ccc(OC(C)(CC)C(=O)O)cc3)CCCCC2)cc1)C(=O)O (stereo not given),"-1.04% [at 26.4 µM, stronger effect = higher value]",
CC(COCCO)OCCO (stereo not given),-0.171%,
C=CC(=O)NCOCCCC,,inactive

Compound,activity change,Potency
O=C1OC(=O)c2ccccc21,-0.704%,
O=C(c1ccc(Cl)cc1)c1ccc(Cl)cc1,-0.137%,
Cc1cccc2c1ccc1ccccc12,5.7%,
CC(CO)c1ccccc1 (stereo not given),-0.809%,
CC/C=C\CCO,1.85%,
Cc1ccc(/C(=C\CN2CCCC2)c2ccccn2)cc1,,inactive
C=CC(C)(O)CC/C=C(\C)CC (stereo not given),-1.34%,
CC(C)(C)OC=O,-0.598%,
O=c1oc2c(O)c(O)cc3c(=O)oc4c(O)c(O)cc1c4c23,"0.294% [at 11.8 µM, stronger effect = higher value]",
CCCCCCCCCOS(=O)(=O)O,0.604%,
CCC(C)NC(N)=O (stereo not given),-0.307%,
O=C(Oc1ccccc1)c1ccc(O)cc1,,inactive
OCCN1CCN(CCCN2c3ccccc3C=Cc3ccccc32)CC1,"-1.54% [at 26.4 µM, stronger effect = higher value]",
COC(=O)C1=C(C)NC(C)=C(C(=O)OCC(C)C)C1c1ccccc1[N+](=O)[O-] (stereo not given),,inactive
CC(=O)Nc1ccc(C)cc1,-1.73%,
C=C[C@H]1CN2CC[C@H]1C[C@@H]2[C@@H](O)c1ccnc2ccc(OC)cc12,,inactive
C[N+](C)(C)CC(O)CCl (stereo not given),1.23%,
CCCCC(CC)COC(C)=O (stereo not given),,inactive
CC(C)C(=O)C(C)C,1.68%,
O=S(=O)(O)c1ccccc1,,inactive
